The values that follow come from PubChem BioAssay.

Experiment [1] can be described thus: compounds altering circadian rhythm period length – cell-based, LOPAC library, luminescence reporter (AID 2774).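 Also: values are relative to mean of DMSO wells on each plate.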 As to conditions: circadian reporter cells, at 7 µM, actives lie on both sides.
Experiment [2] concerns Hepatitis C virus NS3 helicase. The experiment in a line: blockers of NS3h binding to ssDNA – biochemical, fluorescence polarization, LOPAC1280 library, primary screen (AID 687035; in the data active = inhibition above about 37%). As to conditions: Purified HCV NS3 helicase, Cy5-dT15 ssDNA binding fluorescence polarization; stronger effect = higher value; concentration not given here. For orientation: In fluorescence polarisation assays a small probe gives low polarisation when free and higher when bound to something large.

Experiment [3] in a line: compounds altering Cy5-DNA-NS3h complex signal – biochemical, LOPAC1280, artefact control for HCV NS3 helicase inhibitor project (AID 687037). As to conditions: Cy5-DNA-NS3h complex fluorescence interference counterscreen. For orientation: The purpose of a counterscreen is to sort out artefacts and off-target activity.
The nature of experiment [4]: viability loss with induced miR-34 in A549 – imaging, A549 dox-inducible miR-34, nuclei and caspase counts, primary screen (AID 1347080;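 active = compounds whose cell count with miR-34 switched on is under 0.7 times the count with it off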). As to conditions: A549 miR-34 inducible, Hoechst nuclei count, 48 h.
Experiment [5] is described as follows: blockers of cellular phospholipid synthesis – cell-based, LOPAC library, screen 4, primary screen (AID 1347384). As to conditions: animal cells, phospholipid biosynthesis inhibition screen; at 10 µM.
Experiment [6] is described as follows: galactose survival enhancers in mitochondrial complex I cybrids – cell-based, galactose medium, ATP luminescence, primary screen (AID 1645843;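 active = z-score of at least 1.8 in each of two replicates, scored against plate mean and spread of sample wells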;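 also: positive z means more ATP and so rescue of galactose-driven cybrid death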). As to conditions: complex I mutant cybrid cells, 72 h, stronger effect = higher value.
The nature of experiment [7]: compounds altering viability of human ES cells (AID 493140).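 Also: cells exposed to compounds for four days before counting.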 As to conditions: human embryonic stem cell survival screen; stronger effect = higher value.
Experiment [8] can be described thus: chitosan synthesis blockers in C. neoformans – flow cytometry, Cibacron Brilliant Red staining (AID 1347148).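 Also: compound exposure lasted three days at 37 degrees C.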 As to conditions: Cryptococcus neoformans chitosan, stronger effect = lower value; at 10 µM unless noted. A general note: A flow cytometer gives signals particle by particle.
Where [9] appears, read: measured here: relative caspase fold change +Dox/-Dox.
The mark [10] stands for this setting: measured here: total cells with miR-34 induction, stronger effect = lower value.
[11] abbreviates: measured here: total cells without miR-34 induction.

Structures are written as SMILES. “And” between values parts separate entries of the source, which are not always exact repeats. Equal values may be shown once. The source made the active and inactive calls. Unless noted, no rule for the calls is given here.

In the case of `NC(CP(=O)(O)O)C(=O)O` (stereo not given), the period change in experiment [1] was -0.025 h (inactive). Moreover, in experiment [2], the inhibition (as a rule, the relative decrease from the control value, in per cent) is -2% (inactive). For the same molecule, the fluorescence ratio (interference) in experiment [3] is 1 (inactive). Moreover, the fold change in experiment [4] (stronger effect = lower value) was 1.01 (inactive); in experiment [4] (setting [9]), 2.04. Moreover, the cell count is 10500 in experiment [4] (setting [10]) and 10400 in experiment [4] (setting [11]). Further, in experiment [5], the result was inactive. In addition, in experiment [6], the z-score was 0.29 (inactive).

Regarding `c1ccc2cc(CC3=NCCN3)ccc2c1`, in experiment [1], the period change is 0.04 h (inactive). Also, the inhibition in experiment [2] is -3% (inactive). Also, the fluorescence ratio (interference) in experiment [3] was 1 (inactive). The fold change in experiment [4] (stronger effect = lower value) is 1.06 (inactive); in experiment [4] (setting [9]), 1.69. Also, the cell count in experiment [4] (setting [10]) turned out to be 11100; in experiment [4] (setting [11]) it was 10500. Moreover, in experiment [5], the result was inactive. In experiment [6], the z-score was 0.28 (inactive).

For the molecule `CCCCC/C=C\C/C=C\C/C=C\C/C=C\CCCC(=O)NCCO`, the survival in experiment [7] is 114 (inactive). Besides, the fold change in experiment [4] (stronger effect = lower value) is 0.996 (inactive) and 0.983 (inactive); in experiment [4] (setting [9]), 0.958 and 0.763. In addition, the cell count is 6110 and 5070 in experiment [4] (setting [10]); 6130 and 5160 in experiment [4] (setting [11]). Further, the fold fluorescence in experiment [8] is 5.85 (inactive).

As for `CC(C)(C)OC(=O)NC1[C@H]2CNC[C@@H]12` (stereo not given in full), the fold change was 1.05 (inactive) in experiment [4] (stronger effect = lower value) and 1.39 in experiment [4] (setting [9]). Further, the cell count in experiment [4] (setting [10]) amounted to 11400; in experiment [4] (setting [11]), 10800. Further, the molecule was called inactive in experiment [5]. Besides, the z-score in experiment [6] is 0.37 (inactive).

For the molecule `CCCCC/C=C\C/C=C\C/C=C\C/C=C\CCCC(=O)NCc1ccc(O)c(OC)c1`, the fold change in experiment [4] (stronger effect = lower value) is 0.841 (inactive) and 1 (inactive); in experiment [4] (setting [9]), 1.08 and 0.996. The cell count in experiment [4] (setting [10]) was 2750 and 5480; in experiment [4] (setting [11]), 3270 and 5460. The fold fluorescence in experiment [8] was 5.97 [at 113.7 µM] (inactive).

With `CCCCC/C=C\C/C=C\C/C=C\C=C\[C@H](CCCC(=O)O)OO`, in experiment [7], the survival was 114 (inactive). Moreover, the fold change in experiment [4] (stronger effect = lower value) was 0.99 (inactive); in experiment [4] (setting [9]), 1.08. Further, the cell count in experiment [4] (setting [10]) stood at 5950; in experiment [4] (setting [11]) it was 6010. In addition, the fold fluorescence in experiment [8] is 5.34 [at 1 µM] (inactive).

Turning to `O=C1CC[C@@]2(O)C3Cc4ccc(O)c5c4C2(CCN3CC2CC2)[C@H]1O5` (stereo not given in full), the period change in experiment [1] is -0.05 h (inactive). The inhibition in experiment [2] is -6% (inactive). The fluorescence ratio (interference) in experiment [3] was 1 (inactive). In addition, the values for the fold change in experiment [4] (stronger effect = lower value) and in experiment [4] (setting [9]) were 1.1 (inactive) and 1.19, respectively. Moreover, the cell count came to 11300 in experiment [4] (setting [10]) and 10300 in experiment [4] (setting [11]). Further, in experiment [5], the molecule was called inactive. In experiment [6], the z-score is 0.445 (inactive).

For `O=C(NC1CN2CCC1CC2)c1cc2ccoc2cn1` (stereo not given), the fold change in experiment [4] (stronger effect = lower value) was 0.991 (inactive); in experiment [4] (setting [9]) it was 1.41. Besides, the cell count worked out at 10200 in experiment [4] (setting [10]) and 10300 in experiment [4] (setting [11]). Further, the result in experiment [5] was inactive. In addition, the z-score in experiment [6] is 0.38 (inactive).

For the molecule `CCCCC/C=C\C=C\[C@H](CCCCCCCC(=O)O)OO`, in experiment [7], the survival is 87.6 (inactive). In addition, the fold change in experiment [4] (stronger effect = lower value) is 0.93 (inactive); in experiment [4] (setting [9]), 1.23. In addition, the cell count was 5880 in experiment [4] (setting [10]) and 6320 in experiment [4] (setting [11]). Also, the fold fluorescence in experiment [8] is 5.11 [at 1 µM] (inactive).

As for `CCN1C[C@@]2(COC)C3[C@@H](OC)C4[C@@H]1C3([C@@H]1C[C@@]3(O)[C@H](OC(=O)c5ccccc5)[C@@H]1[C@]4(OC(C)=O)[C@@H](O)[C@@H]3OC)[C@H](OC)C[C@H]2O`, in experiment [2], the inhibition was -4% (inactive). In addition, the fluorescence ratio (interference) in experiment [3] is 1 (inactive). For the same molecule, the fold change in experiment [4] (stronger effect = lower value) is 1.01 (inactive); in experiment [4] (setting [9]), 1.67. Further, the cell count stood at 10600 in experiment [4] (setting [10]) and 10500 in experiment [4] (setting [11]). The outcome in experiment [5] was inactive. In addition, in experiment [6], the z-score is 0.075 (inactive).
